hERG WT inh: KCNH2 (human, wildtype) channel inhibition; U2OS, BacMam KCNH2, thallium flux FluxOr; hits give low values; activity change, % at 1.84 µM; 340,000 compounds, 0.37% hits; AID 720551;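 active = maximum activity change below -70%; inconclusive = maximum activity change between -70% and -50%; inactive = maximum activity change above -50%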
Target sequence (Q12809 whole entry, looked up): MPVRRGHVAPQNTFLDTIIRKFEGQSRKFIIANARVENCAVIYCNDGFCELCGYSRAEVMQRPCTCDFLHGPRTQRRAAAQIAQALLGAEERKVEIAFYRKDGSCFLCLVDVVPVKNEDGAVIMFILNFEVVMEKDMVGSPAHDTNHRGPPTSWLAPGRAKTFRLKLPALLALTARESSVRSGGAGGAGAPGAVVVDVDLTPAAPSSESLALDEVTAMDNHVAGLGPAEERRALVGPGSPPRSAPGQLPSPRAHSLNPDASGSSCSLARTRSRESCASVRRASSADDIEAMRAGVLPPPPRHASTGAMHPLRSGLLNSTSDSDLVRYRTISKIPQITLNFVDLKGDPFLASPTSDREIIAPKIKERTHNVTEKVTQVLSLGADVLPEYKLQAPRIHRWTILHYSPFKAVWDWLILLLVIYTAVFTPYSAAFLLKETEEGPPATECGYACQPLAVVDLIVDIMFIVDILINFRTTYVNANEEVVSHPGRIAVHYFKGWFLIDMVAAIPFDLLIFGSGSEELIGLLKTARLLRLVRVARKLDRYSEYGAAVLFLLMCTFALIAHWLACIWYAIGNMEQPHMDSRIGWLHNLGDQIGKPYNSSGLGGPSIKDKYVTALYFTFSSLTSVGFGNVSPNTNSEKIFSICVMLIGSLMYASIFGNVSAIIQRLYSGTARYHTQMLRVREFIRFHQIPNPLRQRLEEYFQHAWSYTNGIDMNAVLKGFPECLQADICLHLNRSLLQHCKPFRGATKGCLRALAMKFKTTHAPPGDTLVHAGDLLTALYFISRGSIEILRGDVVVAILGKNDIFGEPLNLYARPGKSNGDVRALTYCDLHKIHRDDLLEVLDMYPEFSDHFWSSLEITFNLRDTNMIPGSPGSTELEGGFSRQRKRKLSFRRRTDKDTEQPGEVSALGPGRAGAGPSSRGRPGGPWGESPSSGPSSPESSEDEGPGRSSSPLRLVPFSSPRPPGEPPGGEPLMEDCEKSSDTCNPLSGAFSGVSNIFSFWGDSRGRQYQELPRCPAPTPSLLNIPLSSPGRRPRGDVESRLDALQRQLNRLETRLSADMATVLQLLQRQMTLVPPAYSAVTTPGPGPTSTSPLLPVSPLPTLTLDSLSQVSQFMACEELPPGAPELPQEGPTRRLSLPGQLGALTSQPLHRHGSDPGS
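U2OS cells transduced with wild-type KCNH2 virus are loaded with FluxOr dye for 45 min, and thallium flux is measured in kinetic reads before and after stimulation buffer. Rate constants are normalized to DMSO controls.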
RXFP1 antag: RXFP1 (human) relaxin receptor antagonism. 350,000 compounds, 0.59% hits. HEK293-RXFP1, relaxin-stimulated cAMP HTRF, 30 min; hits give low values. Q9HBX9. activity change, negative = inhibition, % at 57.5 µM;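 active = activity change of -60% or lower, but not beyond a set lower limit; inconclusive = change between -60% and -40%, or beyond the set limit; inactive = change above -40%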
pAkt inh: inhibitors of Akt phosphorylation. Neuro2A IGF-stimulated pAkt S473 HTRF, 20 min; hits give low values. activity change, % for hits at 50 µM. 360,000 compounds, 0.32% hits; in the data active = activity change below about -80%; inconclusive = mostly about -51% to -80%
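Neuro2A cells (4,500/well, DMEM with 0.5% FBS) were treated with compound at a single 50 µM final concentration, stimulated with 6 nM IGF for 20 min at 37 °C, and lysed. Phospho-Akt Ser473 was read by HTRF as 665/615 ratio ×10^4.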
KCNH2 3.1 inh: blocks the human KCNH2 3.1 channel isoform | U2OS KCNH2 3.1, thallium flux FluxOr; hits give low values | activity change, % (tested at about 1.8 µM) | 340,000 compounds, 0.95% hits | AID 720553;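 active = maximum activity change below -70%; inconclusive = maximum activity change from -70% to -50%; inactive = maximum activity change above -50%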;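 also: thallium influx rate constant from kinetic fluorescence after stimulation buffer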
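We transduce U2OS cells with the mutant 3.1 virus, culture them overnight, load FluxOr with Red40 quencher for 45 min, then add stimulation buffer and read kinetically for 2 min to derive a normalized rate constant.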
RXFP1 agonist: RXFP1 (human) receptor agonism; AID 2676; HEK293T-RXFP1 cAMP TR-FRET, 30 min; response scale: percent of porcine relaxin response, buffer zero; 370,000 compounds, 0.3% hits; Potency, µM (series often up to 57.5 µM), usual class: activators; active = well fitted activation curve with a large enough effect; inconclusive = small, poorly fitted or top-dose-only effect; also: nearly all actives have a fitted effect of over 60% in size
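HEK293T cells stably expressing RXFP1 were pretreated with the PDE4 inhibitor Ro 20174, exposed to compounds for 30 min at 37C, lysed, and cAMP was read by TR-FRET. Data normalized to buffer (basal) and 29 nM porcine relaxin (100%).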
Numbers stand for hits. Compounds with a hit are over-represented: about 1.7% of the library has one in this group of screens.

How did CCN(CC)c1ccc(NC(=O)CN2CCN(CC(=O)Nc3ccc(OC)cc3)CC2)cc1 do in these assays?
hERG WT inh: inactive; RXFP1 antag: inactive; pAkt inh: inactive; KCNH2 3.1 inh: -85.7; RXFP1 agonist: inactive

How did CCN(C(=O)COC(=O)c1cc(-c2ccccc2)nc2ccc(Br)cc12)C1CCS(=O)(=O)C1 (stereo not drawn) do in these assays?
hERG WT inh: inactive; RXFP1 antag: inactive; pAkt inh: inactive; KCNH2 3.1 inh: inactive; RXFP1 agonist: 25µM

How did CCN1/C(=C2\C(=O)N(c3ccccc3)N=C2C)C=Cc2cc(C)ccc21 do in these assays?
hERG WT inh: inactive; RXFP1 antag: inactive; pAkt inh: inactive; KCNH2 3.1 inh: -102; RXFP1 agonist: inactive

Results for Cc1cc(Cl)cc(Cl)c1OCC(=O)NCc1ccco1 ?
hERG WT inh: inactive; RXFP1 antag: inactive; pAkt inh: inactive; KCNH2 3.1 inh: inactive; RXFP1 agonist: inactive

What do the screens show for `CC(C)(C)NC(=O)C(=O)NCc1ccccn1`?
hERG WT inh: inactive; RXFP1 antag: inactive; pAkt inh: inactive; KCNH2 3.1 inh: inactive; RXFP1 agonist: inactive

How did Cc1ccccc1CC(=O)N1CCN(C(=O)c2ccco2)CC1 do in these assays?
hERG WT inh: inactive; RXFP1 antag: inactive; pAkt inh: inactive; KCNH2 3.1 inh: inactive; RXFP1 agonist: inactive

How did O=C(CNC(=O)/C(=C\c1ccc(Br)cc1)NC(=O)c1ccccc1)OCc1ccccc1 do in these assays?
hERG WT inh: inactive; RXFP1 antag: inactive; pAkt inh: inactive; KCNH2 3.1 inh: inactive; RXFP1 agonist: inactive

Results for COc1cccc(NC(=O)Cc2csc(NC(=O)Nc3ccccc3OC)n2)c1 ?
hERG WT inh: inactive; RXFP1 antag: inconclusive; pAkt inh: inactive; KCNH2 3.1 inh: inactive; RXFP1 agonist: inactive

Results for OC(COc1ccccc1)CN1CCC(Cc2ccccc2)CC1 (stereo not drawn) ?
hERG WT inh: inactive; RXFP1 antag: inactive; pAkt inh: inactive; KCNH2 3.1 inh: -115; RXFP1 agonist: inactive

Results for CCc1ccccc1NC(=S)NC1CC2CCCC(C1)N2Cc1cccs1 (stereo not drawn) ?
hERG WT inh: inactive; RXFP1 antag: inactive; pAkt inh: inactive; KCNH2 3.1 inh: inactive; RXFP1 agonist: inactive

What do the screens show for `CCCCCc1cc(=O)oc2c(C(CCN3CCCC(C)C3)c3ccc(OC)cc3)c(OC)cc(OC)c12` (stereo not drawn)?
hERG WT inh: -115; pAkt inh: inactive; KCNH2 3.1 inh: -91; RXFP1 agonist: inactive

How did COc1cccc(OC)c1C(=O)N1CCN(Cc2ccccc2C(F)(F)F)CC1 do in these assays?
hERG WT inh: inactive; RXFP1 antag: inactive; pAkt inh: inactive; KCNH2 3.1 inh: inactive; RXFP1 agonist: inactive

Results for c1ccc2c(c1)oc1c(NCCCN3CCOCC3)ncnc12 ?
hERG WT inh: inactive; RXFP1 antag: inactive; pAkt inh: -109.0%; KCNH2 3.1 inh: inactive; RXFP1 agonist: inactive

Results for CC1=CC(C)(C)N2C(=O)C3(C(C#N)=C(N)Oc4cc(O)ccc43)c3c(C)c(C)cc1c32 (stereo not drawn) ?
hERG WT inh: inactive; RXFP1 antag: -73; RXFP1 agonist: inactive

How did CC(C)c1ccc(N(C(=O)c2csnn2)C(C(=O)NC(C)(C)C)c2cccnc2)cc1 (stereo not drawn) do in these assays?
hERG WT inh: inactive; RXFP1 antag: inactive; pAkt inh: inactive; KCNH2 3.1 inh: inactive; RXFP1 agonist: inactive

What do the screens show for `O=C(NCCc1ccc(Cl)cc1)C1=CC=CN2CCS(=O)(=O)N=C12`?
hERG WT inh: inactive; RXFP1 antag: inactive; pAkt inh: inactive; KCNH2 3.1 inh: inactive; RXFP1 agonist: inactive

Results for Cc1ccccc1C(=O)Nc1ccnn1C1CCN(CCCc2ccccc2)CC1 ?
hERG WT inh: -139; RXFP1 antag: inactive; pAkt inh: inactive; KCNH2 3.1 inh: -106; RXFP1 agonist: inactive

What do the screens show for `Cc1cc(OCC(=O)Nc2ccncc2)c(C)cc1Br`?
hERG WT inh: inactive; RXFP1 antag: inactive; KCNH2 3.1 inh: inactive; RXFP1 agonist: inactive

What do the screens show for `O=C(Nc1ccc(S(=O)(=O)Nc2ncccn2)cc1)C1=COCCO1`?
hERG WT inh: inactive; RXFP1 antag: inactive; pAkt inh: inactive; KCNH2 3.1 inh: inactive; RXFP1 agonist: inactive

How did COC(=O)c1nn(-c2ccccc2)c(Sc2ccccc2)c1/C=N/O do in these assays?
hERG WT inh: inactive; RXFP1 antag: inactive; pAkt inh: -107%; KCNH2 3.1 inh: inactive; RXFP1 agonist: inactive

Results for COc1ccc(NC(=O)CN(C)C(=O)c2ccccc2SCC(=O)N2CCCC2)cc1 ?
hERG WT inh: inactive; RXFP1 antag: inactive; pAkt inh: inactive; KCNH2 3.1 inh: inactive; RXFP1 agonist: inactive

What do the screens show for `Cc1ccc(Cn2c(SCC(=O)Nc3cc(C)on3)nc3ccccc3c2=O)cc1`?
hERG WT inh: inactive; RXFP1 antag: inactive; pAkt inh: inconclusive; KCNH2 3.1 inh: -97; RXFP1 agonist: inactive

How did CC(C)(C)c1ccc(C(=O)Nc2ccc([N+](=O)[O-])cn2)cc1 do in these assays?
hERG WT inh: inactive; RXFP1 antag: inactive; pAkt inh: inactive; KCNH2 3.1 inh: inactive; RXFP1 agonist: inactive

How did Cc1ccc(S(=O)(=O)N2CCN(Cc3ccco3)CC2)cc1C do in these assays?
hERG WT inh: inactive; RXFP1 antag: inactive; pAkt inh: inactive; KCNH2 3.1 inh: inactive; RXFP1 agonist: inactive

How did Cc1ccc(C2=NC3(CCCC3)NC2=S)cc1 do in these assays?
hERG WT inh: inactive; RXFP1 antag: inactive; pAkt inh: inactive; KCNH2 3.1 inh: inactive; RXFP1 agonist: inactive

Results for Cc1cccc(NC(=O)c2sc(NC(=O)c3ccco3)c(C#N)c2C)c1C ?
hERG WT inh: inactive; RXFP1 antag: inactive; pAkt inh: inactive; KCNH2 3.1 inh: -83; RXFP1 agonist: inactive

Results for CCCCN(CCCC)CCNC(=O)c1cn(CC)c2ccc(S(=O)(=O)N(C)C3CCCCC3)cc2c1=O ?
hERG WT inh: -70; RXFP1 antag: inactive; pAkt inh: inactive; KCNH2 3.1 inh: -83; RXFP1 agonist: inactive

How did CC1CN(C)C(C)C/C1=N\Oc1ccc([N+](=O)[O-])cc1 (stereo not drawn) do in these assays?
hERG WT inh: inactive; RXFP1 antag: inactive; pAkt inh: inactive; KCNH2 3.1 inh: -88.0; RXFP1 agonist: inactive

What do the screens show for `Cc1cccc(S(=O)(=O)Nc2nc3ccccc3nc2Nc2ccc3c(c2)OCO3)c1`?
hERG WT inh: inactive; RXFP1 antag: inactive; pAkt inh: inactive; KCNH2 3.1 inh: inactive; RXFP1 agonist: inactive

What do the screens show for `CCN(CC)CC(O)Cn1c(C)c(-c2ccccc2)c2cc([N+](=O)[O-])ccc21` (stereo not drawn)?
hERG WT inh: inactive; RXFP1 antag: -89; pAkt inh: inactive; KCNH2 3.1 inh: inactive; RXFP1 agonist: inactive

Results for Cc1ccc2c(c1)[C@H]1[C@H](CO2)[C@H](c2ccccc2)[C@]2(C)C(=O)Nc3cc(F)c(F)cc3C(=O)N12 ?
hERG WT inh: inactive; pAkt inh: inactive; KCNH2 3.1 inh: inactive

Compound activity deposited in PubChem BioAssay by National Center for Advancing Translational Sciences (NCATS).
